Screening data deposited in PubChem by several laboratories.
Compounds with a hit are over-represented: about 2.4% of the library has one in this group of screens.
m5-HT2A agonist – mouse Htr2a agonists via beta-arrestin recruitment, primary screen, cell-based, luminescence; 5-hydroxytryptamine receptor 2A (Mus musculus), P35363; CHO-K1 mHTR2A beta-arrestin complementation; percent of 30 µM serotonin response; activation, % at 7.6 µM; hit rate 0.66% among 360,000;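 active = activation above a run cutoff, the mean activation of all tested compounds plus 3 SD, cut at about 14% in these data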;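 note: 0% = plate median of compound wells and 100% = 30 µM serotonin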
TMEM16A act – TMEM16A chloride channel activators or potentiators, primary screen, cell-based, HTS. B-score at 10 µM. HEK293 TMEM16A/YFP-H148Q/I152L, iodide quench fluorescence; stronger effect = lower value. hit rate 0.3% among 340,000. Anoctamin-1 (Mus musculus), Q8BHY3;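 active = fluorescence-ratio B-score plate-corrected deviation score at least 3 library SD below zero, with starting fluorescence score within 5 deviations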;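 note: channel opened by trigger with iodide after compound preincubation; score built on the fluorescence ratio of max minus min over baseline; more negative score means more quench and so TMEM16A activation or potentiation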
NOD2-RIPK2 inh – NOD2-RIPK2 binding disruptors in cells, primary screen, fluorescence, CHO cells, BLA complementation; CCF4 ratio; inhibition, % at 4.98 µM; hit rate 0.38% among 360,000; in the data active = inhibition above about 21%;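 note: 0% = vehicle only and 100% = reference blocker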
TMEM16A inh – TMEM16A chloride channel inhibitors, primary screen, cell-based, HTS; Anoctamin-1 (Mus musculus), Q8BHY3; HEK293 TMEM16A/YFP iodide influx fluorescence, ionomycin; normalized B-score (activity score, 25-100; higher = stronger inhibition) at 10 µM; hit rate 1.2% among 310,000; AID 588511, 2011;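 active = ratio plate-corrected score three or more library SD toward inhibition, starting fluorescence score within five deviations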;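 note: score derived from kinetic fluorescence span divided by baseline fluorescence per well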
TLR9-MyD88 block – inhibitors of TLR9-MyD88 association in cells, primary screen, cell-based, CHO, BLA complementation, fluorescence; CCF4 FRET ratio; Toll-like receptor 9 (Homo sapiens) + Myeloid differentiation primary response protein …; AID 504734, 2011; inhibition, % at 4.98 µM; hit rate 0.21% among 340,000;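 active = inhibition above the mean over all tested compounds plus 3 SD, cut at about 21% in these data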;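 note: 0% = DMSO only wells and 100% = clavulanate BLA inhibitor control wells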
TLR4 MyD88 comp – inhibitors of TLR4-MyD88 association in cells, primary screen, cell-based, HeLa CL3-4, BLA complementation, FRET ratio | HeLa CL3-4 TLR4/MyD88 BLA complementation | hit rate 0.18% among 200,000 | AID 861, 2007 | inhibition, % at 8.4 µM; in the data active = inhibition above about 25%;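 note: 0% = vehicle and 100% = reference inhibitor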
OPRM1 ag – OPRM1 agonists via beta-arrestin recruitment, confirmation, counter-screen for mouse HTR2A agonist project, cell-based, luminescence, single concentration; AID 624380, 2012; activation, % at 9.3 µM; hit rate 5.3% among 2,300; U2OS OPRM1 beta-arrestin PathHunter; DMSO 0%, DAMGO 9.3 µM 100%; shares compounds with m5-HT2A agonist;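 active = mean activation above the mean of DMSO-only wells plus 3 SD, cut at about 0.5% in these data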
m5-HT2A ag conf – mouse HTR2A agonists, beta-arrestin recruitment, confirmation, cell-based, luminescence, CHO-K1 PathHunter, triplicate; shares compounds with m5-HT2A agonist; DMSO 0%, 30 µM serotonin 100%; activation, % at 7.6 µM; hit rate 19% among 2,300; AID 624381, 2012;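 active = mean activation across triplicates above the hit threshold derived in the original primary screen, cut at about 15% in these data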
The depositor's hits bear a star; i = inactive; . = no result shown.

SMILES	m5-HT2A agonist	TMEM16A act	NOD2-RIPK2 inh	TMEM16A inh	TLR9-MyD88 block	TLR4 MyD88 comp	OPRM1 ag	m5-HT2A ag conf
CC(=O)N1c2ccc(S(=O)(=O)N3CCC(C(=O)NCc4ccc(C)cc4)CC3)cc2CC1C (configuration not stated)	5	i	-1	i	-2	.	.	.
CC(=O)Nc1ccc(NC(=O)c2cc(-n3cnnc3)ccc2Cl)cc1	16*	i	4	i	0	13	0	-4
COc1ccc(NC(=O)CSc2nc3c(c(=O)n2C)SCC3)cc1OC	10	i	4	i	-7	.	.	.
CCOC(=O)c1c(S(=O)(=O)NCCc2ccc(OC)c(OC)c2)c(C)n(C)c1C	16*	i	-16	i	11	.	-1	-3
NC(=O)CC(NC(=O)c1ccccc1)c1ccc(NC2CCCCCCC2)c([N+](=O)[O-])c1 (configuration not stated)	19*	i	1	i	9	.	0	-2
Cc1ccc(NC(=O)CSc2nnc(-c3ccccc3Br)o2)cc1C	-2	i	2	i	6	-1	.	.
CCN(CC)C(=O)N1CCN(Cc2ccc3c(c2)OCO3)CC1	0	i	-8	i	-11	-3	.	.
CCn1c(=O)ccc2cc([N+](=O)[O-])ccc21	14*	i	-4	i	0	12	-1	2
O=Cc1c(Cl)[nH]c(=O)n1-c1ccccc1	-2	i	-6	.	.	-2	.	.
CCn1c(SCC(=O)Nc2ccc(OC)c(OC)c2)nc2c(c1=O)SCC2	17*	i	3	i	-3	.	-1	-4
CCOc1ccccc1NC(=O)c1cccc(NC2=NC3CS(=O)(=O)CC3S2)c1 (configuration not stated)	15*	i	-28	i	0	.	-1	-3
Cc1cccc(C)c1NC(=O)CNC(=O)C1CCCN(C(=O)c2ccc(Cl)cc2)C1 (configuration not stated)	6	i	-5	.	-6	.	.	.
Cc1cccc(NC(=O)CN(c2ccc(C(C)C)cc2)S(=O)(=O)c2c(C)nn(C)c2C)n1	16*	i	-8	i	14	-6	-1	-2
COc1ccc(Cl)cc1N(C)C(=O)CCc1nc(-c2ccc(C)cc2)no1	1	i	-3	i	-11	2	.	.
Cc1ccc(S(=O)(=O)N2CCOCC2)cc1NC(=O)CNCc1cccnc1	28*	i	-10	i	-8	.	-1	75*
N#Cc1c2ccc(OCC(=O)NCc3ccco3)cc2n2ccccc12	-3	i	12	i	-1	.	.	.
Cc1cc(C)n(CCN(C)C(=O)C2CCC(=O)N(CCc3cccc(F)c3)C2)n1 (configuration not stated)	15*	i	-12	i	3	.	0	-3
CCOC(=O)/C(C(=O)Nc1ccc(Cl)cc1Cl)=C1/NC(C)(C)Cc2ccccc21	.	.	.	i	.	-11	.	.
O=C1N2CCCc3cccc(c32)C12Nc1ccccc1S2 (configuration not stated)	21*	i	15	.	3	1	-1	-6
CC(C)NC(=O)N[C@H]1CC[C@H](CC(=O)NCc2ccc(Oc3ccccc3)cc2)O[C@@H]1CO	15*	.	-6	.	.	.	-1	-4
CC(=O)Oc1cccc(N2C(=O)c3ccc(C(=O)O)cc3C2=O)c1	2	i	-1	i	-7	-4	.	.
O=C(CCc1ccccc1)NNC(=O)c1ccc(Cl)cc1	-2	i	-1	i	-13	.	.	.
COc1ccc(NC(=O)c2ccc(NC(=O)c3nc4nc(C)cc(C)n4n3)cc2)cc1	15*	i	-5	.	8	.	-1	-4
O=C(CN1C(=O)NC2(CCCC2)C1=O)OCc1c(F)cccc1Cl	17*	i	-1	i	3	.	-1	-1
CC(CCc1ccc(O)cc1)NCCc1ccc(O)c(O)c1 (configuration not stated)	27*	i	-9	i	9	.	0	120*
SMILES	m5-HT2A agonist	TMEM16A act	NOD2-RIPK2 inh	TMEM16A inh	TLR9-MyD88 block	TLR4 MyD88 comp	OPRM1 ag	m5-HT2A ag conf
CCCCn1nnnc1C(c1cc2ccccc2o1)N1CCN(C(=O)OCC)CC1 (configuration not stated)	17*	.	15	.	.	.	-1	-5
Cn1nc(CC(=O)Nc2cccc3ncccc23)c2ccccc2c1=O	6	i	9	i	7	3	.	.
CC(OC(=O)C1=COCCO1)C(=O)c1ccc(Br)cc1 (configuration not stated)	1	i	-16	.	3	.	.	.
COC(=O)/C(C#N)=C/c1ccc(-c2ccc(S(N)(=O)=O)cc2)o1	-7	i	-19	i	-7	.	.	.
CC1(C(=O)N2CCC(CO)(Cc3cccc(C(F)(F)F)c3)CC2)CC1	7	i	-8	i	-7	.	.	.
N#CC1=C(N)Oc2cc(N)ccc2C1c1ccc(Cl)cc1 (configuration not stated)	3	i	7	i	7	.	.	.
CSc1ccc(/C=C/C(=O)OCC(=O)N2CCN(S(=O)(=O)c3ccc(C)cc3C)CC2)cc1	24*	i	7	.	-18	.	0	-2
COc1ccc2[nH]cc(CCNC(=O)C3CC(=O)N(c4ccc(Cl)cc4)C3)c2c1 (configuration not stated)	16*	i	1	i	-3	.	-1	3
O=C(NCc1ccc2c(c1)OCO2)C1CCN(c2nccc(C(F)(F)F)n2)CC1	2	i	-3	i	-5	.	.	.
COC(=O)c1cc2ccsc2n1CC(=O)Nc1cc(Cl)ccc1OC	19*	i	-4	25*	3	5	-1	-4
